Shown are actives, neighbours in structure and some others; about 3.7% of the full set was active somewhere.
tim10-1 inh: inhibits growth of tim10-1 mutant yeast; S. cerevisiae tim10-1 ts strain growth, BacTiter-Glo, 24 h; inhibition, % at 20 µM; hit rate 2.2% among 330,000;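 active = inhibition of at least 40%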;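 also: mutant grown at 25 °C; 0% = DMSO wells with yeast and 100% = wells holding no yeast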
Rce1 inhib: blocks yeast Ras-converting enzyme | AID 2563 | Q03530 | hit rate 0.27% among 290,000 | yeast membranes, quenched prenylated peptide cleavage fluorescence | calls only;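 active = fall in fluorescence gain of 50% or more versus controls, with final raw signal at or below 3038400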;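 also: plate controls were neutral control wells for no effect and wells lacking membranes for full effect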
Target sequence (Q03530 whole entry, looked up): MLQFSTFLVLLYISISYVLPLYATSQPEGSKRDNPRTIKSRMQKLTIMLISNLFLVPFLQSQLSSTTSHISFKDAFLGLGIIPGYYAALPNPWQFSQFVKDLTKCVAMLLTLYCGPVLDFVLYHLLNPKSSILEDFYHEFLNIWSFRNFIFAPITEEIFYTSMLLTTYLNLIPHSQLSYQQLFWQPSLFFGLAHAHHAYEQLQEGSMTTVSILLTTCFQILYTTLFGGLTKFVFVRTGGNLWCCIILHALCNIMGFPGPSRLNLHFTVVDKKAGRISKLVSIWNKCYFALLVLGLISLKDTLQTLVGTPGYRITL
PfHsp90 set2: growth inhibition of yeast expressing Plasmodium Hsp90; AID 504621; inhibition, % at 9.4 µM; S. cerevisiae expressing PfHsp90, BacTiter-Glo ATP, 48 h; yeast lacking PDR1 and PDR3 efflux regulators; hit rate 0.32% among 310,000;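 active = every replicate shows inhibition above about 80%, whatever the replicate mean, limit read from the data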;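 also: 0% = DMSO neutral controls and 100% = 20 µM radicicol positive controls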
tim23-1 inh: tim23-1 yeast growth inhibition | S. cerevisiae tim23-1 growth, BacTiter-Glo luminescence, 24 h | inhibition, % at 20 µM | hit rate 1.3% among 330,000;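 active = growth inhibition of the mutant yeast at or above 50%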;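 also: temperature-sensitive mutant grown at 25 °C; plate controls were DMSO-treated mutant yeast for no effect and medium wells lacking yeast for full effect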
TIM10 inh: growth inhibitors of TIM10 yeast strain; S. cerevisiae TIM10 strain growth, BacTiter-Glo luminescence, 24 h; inhibition, % at 10 µM; hit rate 1.4% among 330,000;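 active = inhibition of 40% or more at the single tested concentration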;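 also: wild-type TIM10 isogenic control strain grown at permissive 25 °C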
tim10-1 conf: tim10-1 yeast growth inhibition, confirmed; shares compounds with tim10-1 inh; S. cerevisiae tim10-1 ts strain growth, BacTiter-Glo, 24 h; inhibition, % at 20 µM; hit rate 56% among 7,400; AID 463213;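 active = inhibition of yeast growth at or above a set limit in either of two repeat tests at 20 µM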;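 also: tim10-1 mutant grown at permissive 25 °C to find synthetic lethal compounds; 0% = DMSO yeast wells and 100% = medium wells without yeast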
* hit, by the source's call; i = inactive; u = inconclusive; x = no result shown.

SMILES | tim10-1 inh | Rce1 inhib | PfHsp90 set2 | tim23-1 inh | TIM10 inh | tim10-1 conf
O=C(NCc1ccco1)c1cc2ccc(O)cc2oc1=O | 54.6* | i | x | 43.7 | 34.1 | 45.8*
Cc1nn(C(C)C(=O)NC2CCC(C)CC2)c(=O)c2nn(-c3ccccc3)c(C)c12 (configuration not stated) | 40.7* | i | -11.7 | 27.5 | 14.9 | 10.6
Cc1ccc(NC(=S)NC(=O)C2CC2)c(C)c1 | 23.4 | x | 0.1 | 46.9 | 0.6 | x
COC(=O)c1cccc(NC(=O)CSc2nc(O)c(-c3ccccc3)c(=O)[nH]2)c1 | 3.6 | i | -12.6 | 0.8 | -9.3 | x
COc1ccccc1CNC(=S)Nc1ccc(F)cc1 | 48.0* | i | -2.4 | 32.9 | 16.1 | 1.3
COc1ccc2[nH]c3c(N4CCC(O)(c5cccc(C(F)(F)F)c5)CC4)ncnc3c2c1 | 42.1* | i | -6.0 | 3.5 | 9.2 | 16.2
COc1ccc(OC)c(Nc2nc(C)nc3c2oc2ccccc23)c1 | 6.4 | i | -1.9 | 31.2 | 32.7 | x
Cc1cccc(N2CCN(S(=O)(=O)c3c(C)nc4scc(C)n4c3=O)CC2)c1C | 19.7 | i | 16.2 | 33.4 | 3.7 | x
CCCCc1ccc(NC(=S)Nc2ccc(Nc3ccc(OC)cc3)cc2)cc1 | 45.2* | i | -3.0 | 33.7 | 19.7 | 35.4*
CC(C)(C)NC(=O)C(Cc1ccccc1)N1C(=O)c2ccccc2C1=O (configuration not stated) | 13.9 | i | 4.5 | 36.1 | 8.6 | x
Cc1csc(-c2coc3cc(O)cc(C)c3c2=O)n1 | 43.2* | i | -21.1 | 49.6 | 15.7 | 8.8
O=C(OCC(=O)N1CCN(C(=O)c2ccco2)CC1)c1cc(-c2ccc(F)cc2)nc2ccccc12 | 30.6 | x | 40.8 | 31.6 | -5.1 | x
COc1ccc(CNCC(C)NCc2ccc(OC)c(OC)c2)cc1OC (configuration not stated) | -1.3 | i | -6.5 | -10.7 | -6.8 | x
COc1ccc(CC(=O)NNC(=S)Nc2ccccc2)cc1Cl | 7.6 | i | x | 3.5 | 0.7 | x
Cc1ccc(-c2csc3ncnc(-n4nnc5ccccc54)c23)cc1C | 42.5* | i | 6.1 | 38.0 | 24.8 | 31.3*
Cn1c(=O)c(C(=O)NNC(=O)c2ccccc2F)c(O)c2ccccc21 | -41.7 | i | 12.6 | 37.3 | 10.9 | x
O=C(Nc1ccccc1)C1=C[C@H](c2ccccc2)C[C@H](OCCCCO)O1 | 20.3 | i | 16.5 | 16.9 | -15.5 | x
COc1ccccc1-c1c(C)oc2c(CN3CCCCC3C)c(O)ccc2c1=O (configuration not stated) | 16.5 | u | 17.0 | 5.2 | -1.5 | x
O=C1C=C(NC(=O)Nc2ccc(Cl)c(Cl)c2)CCC1 | 43.4* | i | -21.8 | 17.7 | 30.3 | 46.4*
NC(=O)CC(NC(=O)c1cccc(Br)c1)c1ccc(NCC2CC2)c([N+](=O)[O-])c1 (configuration not stated) | -6.2 | i | -5.5 | 12.8 | -5.6 | x
COc1ccc(-c2cc(=O)oc3c(C)c(OC(C)C(=O)Nc4ccc(CN5CCOCC5)cc4)ccc23)cc1 (configuration not stated) | 42.6* | i | -27.7 | 42.0 | 9.6 | -37.6
CC(=O)Oc1ccc2c(=O)c(-c3ccccc3)coc2c1 | 42.5* | i | -9.9 | 35.2 | 21.6 | 32.0*
O=C1CCSc2ccc(Cl)cc2N1Cc1ccc(Cl)cc1 | 45.5* | i | -12.2 | 48.4 | 17.5 | 24.5
O=C(OCc1nc2ccccc2s1)C1CCN(S(=O)(=O)c2cccs2)CC1 | 48.1* | i | 18.7 | 39.1 | 33.8 | 24.7
O=C1CCC(=O)N1CCSC(=S)N1CCSCC1 | 10.8 | i | 13.0 | -5.2 | 9.1 | x
SMILES | tim10-1 inh | Rce1 inhib | PfHsp90 set2 | tim23-1 inh | TIM10 inh | tim10-1 conf
CCCc1cc(-c2nc(N)ncc2-c2csc(C)n2)c(O)cc1OC | 43.0* | x | 24.0 | 30.0 | 39.7 | 26.8
Cc1ccc(S(=O)(=O)/C=C/c2ccccc2)cc1 | 47.9* | i | 1.8 | 47.7 | 18.4 | 25.6
Cc1cc(N2CCN(C(=O)c3ccco3)CC2)n2ncc(-c3ccccc3)c2n1 | 19.4 | i | 124.2* | 38.1 | -11.5 | x
O=C(Nc1ccc(N2CCCCC2)cc1)c1ccccn1 | 40.9* | x | 35.2 | 43.5 | 20.6 | 30.6*
O=S(=O)(c1ccc(NC(=S)N/N=C/c2c3ccccc3cc3ccccc23)cc1)N1CCOCC1 | 50.2* | i | -48.5 | 17.2 | 34.3 | 29.5*
CC(=O)Nc1ccc2c(c1)nc(C)n2-c1ccccc1 | -9.3 | i | -10.8 | -6.9 | -6.0 | x
CCc1cccc2c(C(=S)N3CCCC3)c[nH]c12 | 32.3 | i | -6.7 | 26.0 | 32.6 | x
O=c1c2c(nc3n1CCCCC3)sc1c(O)c(Br)ccc12 | 45.2* | i | x | 45.4 | 12.8 | 27.9
CC(C)(C)C1CCc2c(sc(NC(=O)CSc3ncn[nH]3)c2C#N)C1 (configuration not stated) | 40.1* | i | 7.0 | 37.6 | 22.9 | 12.4
COc1ccccc1C1CC(c2ccc(Br)cc2)=NN1C(=O)c1cccnc1 (configuration not stated) | 34.6 | i | -11.8 | 49.6 | 11.0 | x
CN1CCCN(C(=O)c2ccc(Br)s2)CC1 | -16.9 | i | 14.8 | -13.1 | 2.2 | x
COc1ccc(C2=NN(C(=O)CCCC(=O)O)C(c3cn(-c4ccccc4)nc3-c3ccccc3)C2)cc1 (configuration not stated) | 6.0 | i | -1.8 | -24.8 | 19.7 | x
N#C/C(=C/c1ccc(N2CCCCCC2)o1)c1ccc(Cl)cc1 | 46.6* | i | 104.2* | 48.5 | 38.5 | 28.2
CCOc1ccccc1N1CCN(C(=O)Nc2ccc(F)c(Cl)c2)CC1 | 47.9* | i | -20.2 | 47.5 | 37.0 | 40.0*
COC(=O)c1cc(CN2CCN(c3ccccc3C)CC2)ccc1O | 6.2 | i | -1.9 | 26.3 | -4.3 | x
Cc1ccccc1CNC(=O)c1ccc(Cl)c([N+](=O)[O-])c1 | 43.0* | i | 6.9 | 45.4 | -0.5 | 22.1
COc1ccc(CC(=O)O/N=C(\N)c2ccc(C)cc2)cc1 | 11.3 | i | 0.2 | 7.3 | 15.2 | x
O=C1OC(c2ccco2)=N/C1=C\c1ccc(-c2cccc(C(F)(F)F)c2)o1 | 45.8* | i | -0.5 | 28.5 | 26.7 | 22.7
CCCc1cc(=O)[nH]c(SCC(=O)Nc2sc3c(c2C#N)CCC(C)C3)n1 (configuration not stated) | 46.6* | i | x | 21.1 | 13.6 | -8.0
CN(C)C(C(=O)NC1CCCCC1)c1ccc(Cl)cc1 (configuration not stated) | 11.8 | i | 7.8 | -3.8 | -16.1 | x
COc1cccc(CNS(=O)(=O)c2ccc3c(c2)oc(=O)n3C)c1 | 19.0 | i | 4.8 | 8.4 | 5.8 | x
CC(=O)CCSc1nnc(-c2cccc(S(=O)(=O)N3CCOCC3)c2)o1 | 9.9 | i | x | -1.8 | -2.8 | x
CCOc1ccc(-n2cc(-c3ccccc3)c3c(=O)[nH]cnc32)cc1 | 54.5* | i | -56.3 | 38.0 | 35.1 | 39.6*

Compound activity (PubChem)
